# Compound activity: PubChem BioAssay, National Center for Advancing Translational Sciences (NCATS)
# Pf growth 96h – Primary qHTS for delayed death inhibitors of the malarial parasite plastid, 96 hour incubation; 320,000 tested, 6.9% active; AID 504834, 2011; Potency, µM (series often up to 28.7 µM), without a hit: at the top dose activity change, negative = inhibition, most hits filed as inhibitors; P. falciparum luciferase reporter growth, 96 h; active = well fitted inhibition curve with a large enough effect; inconclusive = small, poorly fitted or top-dose-only effect, or another doubt; inactive = no such curve, though single readings can be large or run the other way; also: % is scaled to controls: 0 for no effect and ±100 for the full control effect
#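 Luminescence readout: decreased luciferase signal marks inhibited growth of reporter-expressing P. falciparum in infected red cells (2% hematocrit, 0.05% parasitemia final), exposed to compound two generations (96 h, 37 C, 5% CO2).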
# SARS PLP yeast – qHTS of Yeast-based Assay for SARS-CoV PLP; AID 485353, 2010; Potency, µM (doses to about 32.9 µM), inactives show top-dose activity, positive = growth rescue, usual class: activators; S. cerevisiae expressing SARS-CoV PLpro, growth rescue; 330,000 tested, 0.19% active; also: 0% is about no effect; nearly all actives have a fitted effect of over 55% in size
# NS1 inh – qHTS Assay for Inhibitors of Influenza NS1 Protein Function. Potency, µM (doses to about 46.1 µM), inactives show at the highest dose activity, positive = more growth. 270,000 tested, 0.4% active. AID 2326, 2010; also: actives are rising curves; nearly all actives have a fitted effect of over 50% in size
#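 Compounds were scored for reversing the slow growth caused by influenza A NS1 in S. cerevisiae, measured by optical density at 600 nm. Assay medium contained 2% galactose at pH 6.0; NS1-free yeast of the same strain were the positive control.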
# Pf growth 48h – Primary qHTS for delayed death inhibitors of the malarial parasite plastid, 48 hour incubation; P. falciparum luciferase growth in erythrocytes, 48 h; 310,000 tested, 5.9% active; AID 504832, 2011; Potency, µM (highest dose often 28.7 µM), for the others: at the top dose activity change, negative = inhibition, usual class: inhibitors; active = well fitted inhibition curve with a large enough effect; inconclusive = small, poorly fitted or top-dose-only effect, or another doubt; inactive = no such curve, though single readings can be large or run the other way; also: % is scaled to controls: 0 for no effect and ±100 for the full control effect
#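 Luminescence readout; reporter = integrated firefly luciferase in P. falciparum. RBC culture at 2% hematocrit, 0.1% parasitemia final, 37 C/5% CO2; decreased signal taken as growth inhibition.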
# The depositor's hits bear a star; ? = inconclusive; . = no result given; [ ] = another dose, or the depositor's remark. Sampled rows, rich in hits. Any-hit rate of the full collection: about 10%. Unless noted, calls follow the shape of the full dose curve. Potency is read from the fitted curve at half-maximal effect.
SMILES,Pf growth 96h,SARS PLP yeast,NS1 inh,Pf growth 48h
CC(=O)N1CCN(c2ccc(NCc3ccc(-c4cccc(Cl)c4)o3)cc2)CC1,.,8%,.,.
Cc1cc(C)cc(NC(=S)Nc2cccc3cnccc23)c1,?,-3%,.,2.1µM*
COc1cc(NC(=O)c2cc([N+](=O)[O-])ccc2N2CCOCC2)ccc1NC(=O)c1ccco1,?,14%,5%,?
O=C(NNc1nc(Nc2ccccc2)nc(N2CCOCC2)n1)Nc1ccc(Cl)cc1,178%,-5%,.,10µM*
CCOC(=O)C1=NN(c2ccc(Cl)cc2)C(=O)C1,3%,-2%,0%,63%
COCc1ccc(C(=O)N2CCCC(C(=O)c3cc(F)ccc3F)C2)s1 (stereo unspecified),?,0%,0%,?
C=C(C)CSc1nc2c(cc1C#N)CCC2,15µM*,-1%,-66%,-3%
COc1ccc(C(=O)N/N=C/c2ccc(OC)c(COc3ccc(F)cc3)c2)cc1,?,22%,-10%,?
Cc1cc(NC(=O)CSCC(=O)N(c2ccc(F)cc2)C(C(=O)NC2CCCCC2)c2ccc(O)c(O)c2)no1 (stereo unspecified),15µM*,0%,5%,?
CN(CC(=O)Nc1ccc(Cl)c(C(F)(F)F)c1)C(=O)COC(=O)C1CC2CCCC(C1)C2=O (stereo unspecified),.,0%,.,.
CC1SC(c2ccccc2)N(CC(O)c2ccc([N+](=O)[O-])cc2)C1=O (stereo unspecified),75%,0%,.,12µM*
CC1C(=O)N2CCCc3cc(NC(=O)C(=O)NCc4cccnc4)cc1c32 (stereo unspecified),?,1%,.,?
CC(C)(C)NC(=O)C(c1ccncc1)N(C(=O)Cn1nnc(-c2ccc(F)cc2)n1)c1ccccc1 (stereo unspecified),14%,1%,-1%,0%
FC(F)(F)c1cc(N2CCN(Cc3ccccc3)CC2)c2ccccc2n1,9.3µM*,2%,-3%,?
COc1ccc(C(CC(=O)Nc2nccs2)C(C)C)cc1 (stereo unspecified),13µM*,0%,-3%,?
CCn1c(COc2ccccc2)nnc1SCC(=O)C(C)(C)C,9.3µM*,6%,7%,12µM*
CCOC(=O)C1CCN(S(=O)(=O)c2ccc(OC)c(C(=O)N3CCCCCC3)c2)CC1,-5%,2%,-16%,-4%
Cc1cccc(Nc2nnc(SCC3CCCCO3)s2)c1 (stereo unspecified),?,-49%,-9%,27%
Cc1cc(N2CCC(C(=O)NC3CCCCC3)CC2)nc(-c2ccccc2)n1,?,2%,-38%,-8%
CC(=O)Oc1ccc(N2C(=O)C3C4C=CC(CC4)C3C2=O)cc1[N+](=O)[O-] (stereo unspecified),?,-2%,-38%,20%
CC(C)CC(=O)Nc1ccc(S(=O)(=O)N2CC3CC(C2)c2cccc(=O)n2C3)cc1 (stereo unspecified),-17%,4%,.,2%
COc1ccccc1C(=O)NCC(=O)NCCC(c1ccccc1)c1ccccc1,?,-1%,.,?
CC(=Nc1ccccc1O)c1sc2ccccc2c1O,15µM*,-3%,-74%,?
COc1cc(C(=O)Oc2cc(C)cc(C)c2)cc(OC)c1OC,-15%,26%,5%,15µM*
COc1cc2c(C(=O)NCc3ccccn3)cn(CC(C)C)c(=O)c2cc1OC,13µM*,0%,?,-9%
SMILES,Pf growth 96h,SARS PLP yeast,NS1 inh,Pf growth 48h
N#CCCn1nc(-c2ccc(Cl)cc2)cc1Nc1ccccc1NC(=O)C(F)(F)F,12µM*,-8%,-34%,-7%
O=c1c2ccccc2c(-c2ccc(Cl)cc2)nn1-c1ccccc1,?,-7%,6%,3.3µM*
CCOC(=O)n1cc(-c2cnc(CNC(=O)C(C)(c3ccccc3)c3ccccc3)o2)c2ccccc21,?,-2%,?,?
COc1cccc(C2=Nn3c(nnc3-c3ccccc3O)SC2)c1,-22%,-7%,3%,13µM*
Clc1ccc(CN2CCCCCCC2)cc1Cl,20%,7%,-7%,-6%
CCCCCCCCCCCCCCC/C=C/[C@@H](O)[C@H](NC(=O)CCCCCCCCCCCCC)OC (tested in a mixture with another compound),.,.,-1%,.
CN(C)c1ccc(C2N([C@H](C#N)c3ccc(N(C)C)cc3)CCCN2[C@@H](C#N)c2ccc(N(C)C)cc2)cc1 (stereo partly specified),.,.,-11%,.
CC1CCN(C(=O)C2CCN(C(=O)c3ccc(C(C)(C)C)cc3)CC2)CC1,-18%,0%,3%,-14%
COc1cc(OC)cc(-c2c(-c3cccs3)c3cc(-c4ccc5cc[nH]c5c4)ccc3n2C)c1,?,-1%,.,10µM*
S=C(NCCCn1ccnc1)Nc1cccc(Cl)c1,34%,16%,3%,?
CC1(C)CC(=O)C2=C(C1)NC1=C(C(=O)c3ccccc31)C2c1ccc(O)cc1 (stereo unspecified),?,11%,-4%,?
CC(=O)Nc1ccc(NC(=O)CCC(=O)OCC(=O)c2ccc(F)cc2)cc1,-15%,-4%,5%,8%
O=C(NC(Cc1ccccc1)C(=O)O)c1ccc(S(=O)(=O)N2CCCC2)cc1 (stereo unspecified),0%,0%,13%,-2%
CC(C)N(C(=O)COC(=O)c1cccc(S(=O)(=O)N2CC3(C)CC2CC(C)(C)C3)c1)C(C)C (stereo unspecified),-4%,-3%,.,?
C#CCOCCOCCOCCNc1nc(N2CCOCC2)nc(N2CCN(C(=O)[C@H]([C@@H](C)CC)n3cc([C@@H](N)CC(C)C)nn3)CC2)n1,6.6µM*,1%,1%,?
CCOC(=O)C(C)Sc1nnc(Cc2cc(=O)[nH]c(=O)[nH]2)n1-c1ccc(OCC)cc1 (stereo unspecified),9.3µM*,-4%,5%,.
CCc1ccc(C2c3[nH]c4ccccc4c3CCN2C(=O)CN2CCN(CC)CC2)cc1 (stereo unspecified),?,-2%,3%,10µM*
Cc1nc(Nc2ncc(C(=O)Nc3c(C)cccc3Cl)s2)cc(N2CCN(CCO)CC2)n1,7.6µM*,.,.,9.5µM*
Cc1ccc(-c2nc(CS(=O)CC(=O)NCCCN3CC(C)CC(C)C3)c(C)o2)cc1 (stereo unspecified),?,2%,?,.
CC(=O)N1CCN(C(=O)c2cc(S(=O)(=O)N(C)Cc3ccccc3)ccc2Cl)CC1,61%,3%,.,?
FC(F)(F)C1=CC(c2ccccc2)=NCCN1,?,8%,17%,?
CC(=O)c1cc(C(=O)N2CCc3c([nH]c4ccccc34)C2CC(C)C)[nH]n1 (stereo unspecified),9.3µM*,0%,-4%,?
COc1ccc(C2c3c(-c4cc(Cl)c(C)cc4O)n[nH]c3C(=O)N2Cc2cccnc2)cc1OC (stereo unspecified),-10%,1%,-62%,3.3µM*
